ClpP mod: qHTS Assay for Activators of ClpP; hit rate 1.9% among 340,000; purified B. subtilis ClpP, FRET peptide cleavage, 20 min; Potency, µM (series often up to 57.5 µM), for the others: top-dose activity change, negative = active; AID 651965, 2013; ATP-dependent Clp protease proteolytic subunit (Bacillus subtilis (strain 168)), P80244; active means well fitted falling curve with a large enough effect; inconclusive means small, poorly fitted or top-dose-only effect; inactive means no such curve, though single readings can be large or run the other way; further: potency means the concentration at half of the fitted maximal effect; the source files actives as falling curves though it sought activators and does not explain the sign; nearly all actives have a fitted effect of over 65% in size
Target sequence (P80244 whole entry, looked up): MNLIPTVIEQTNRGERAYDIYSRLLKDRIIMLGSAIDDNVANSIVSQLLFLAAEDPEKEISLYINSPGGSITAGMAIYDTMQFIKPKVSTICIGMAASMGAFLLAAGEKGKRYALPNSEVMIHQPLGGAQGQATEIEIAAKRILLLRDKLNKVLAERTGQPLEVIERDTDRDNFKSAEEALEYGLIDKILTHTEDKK
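ClpP 10 microg/mL final, pH 8 Tris/KCl buffer with BSA, glycerol, Tween-20; compound pinned in; FRET-FV substrate; RT 20 min; Ex320/Em430; ΔFRET vs ADEP 5.8 microM, DMSO, no enzyme.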
GLP1R cytotox: cytotoxicity in counter-screen for GLP-1R inverse agonists; HEK293 cAMP-luciferase reporter cells, luminescence, 24 h; Potency, µM (titrated, usually from 38.3 µM), for the others: top-dose activity change, negative = inhibition, actives largely listed as inhibitors; hit rate 0.13% among 410,000; AID 624418;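 further: loss of luciferase light is scored as toxicity; potency means the concentration at half of the fitted maximal effect; on the % scale 0 is the no-effect control and ±100 the full control effect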
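Luminescence readout: signal drop marks cytotoxicity. Plated cells grew 12 h at 37 °C, 5% CO2, received 23 nL compound for 24 h, then got luciferase reagent, read after 12 min at RT.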
DRD3 antagonist: blocks the human D3 dopamine receptor | P35462 | D3R cells, DiscoveRx beta-arrestin luminescence, antagonist mode; hits give low values | max response, negative = inhibition, % | hit rate 2.5% among 360,000 | AID 652054; in the data active means max response below about -50%; inconclusive means no clear call, values can overlap the other calls; further: on the % scale 0 is the no-effect control and ±100 the full control effect
Target sequence (P35462 whole entry, looked up): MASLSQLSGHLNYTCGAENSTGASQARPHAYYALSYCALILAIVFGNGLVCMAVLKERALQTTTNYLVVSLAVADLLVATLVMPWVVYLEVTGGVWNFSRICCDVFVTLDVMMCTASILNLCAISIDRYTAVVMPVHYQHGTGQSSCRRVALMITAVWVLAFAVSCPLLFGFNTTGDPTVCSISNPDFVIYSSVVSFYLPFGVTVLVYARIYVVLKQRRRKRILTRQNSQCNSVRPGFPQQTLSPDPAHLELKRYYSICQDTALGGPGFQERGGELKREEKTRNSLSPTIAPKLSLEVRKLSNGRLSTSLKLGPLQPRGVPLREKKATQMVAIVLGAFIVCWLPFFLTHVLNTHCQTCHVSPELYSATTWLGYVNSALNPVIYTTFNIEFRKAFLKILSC
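Cells plated overnight at 1500 cells/well, then exposed to library compounds with dopamine controls for 90 minutes at 37 degrees C. DiscoveRx reagent added for 30–60 minutes at room temperature; luminescence read, quantitative HTS format.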
GLP-1R inv ag: inverse agonists of human GLP-1 receptor | P43220 | HEK293 GLP-1R CRE-luciferase, luminescence, 24 h; GLP-1R form is constitutively active | Potency, µM (titrated, usually from 38.3 µM), without a hit: top-dose activity change, negative = inhibition, usual class: inhibitors | hit rate 1.6% among 410,000 | AID 624417; further: potency means the concentration at half of the fitted maximal effect; on the % scale 0 is the no-effect control and ±100 the full control effect; nearly all actives have a fitted effect of over 55% in size
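Seeding at 200 cells/uL, 12 h culture, 24 hr compound treatment, then luciferase reagent and a luminescence read; cells are HEK293 stably expressing a constitutively active GLP-1R plus cAMP-responsive luciferase.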
DRD3 agonist: agonists of human D3 dopamine receptor; max activation, %; hit rate 0.58% among 410,000; D3R DiscoveRx beta-arrestin cells, luminescence, 90 min; AID 652048; P35462; in the data active means max activation above about 30%; further: 0% is about no effect
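Agonist mode: compounds and dopamine controls were applied to plated cells for 90 min at 37 degrees C after an overnight attachment at 1500 cells/well. Luminescent read-out followed 30 - 60 minutes at room temperature with DiscoveRx detection reagent.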
GLP-1R agonist: agonists of human GLP-1 receptor | P43220 | HEK293 GLP-1R CRE-luciferase, luminescence, 4-6 h; cells express a hypersensitive GLP-1R form | Potency, µM (titrated, usually from 45.6 µM), for inactives: top-dose activation, actives largely listed as activators | hit rate 0.007% among 380,000; further: potency means the concentration at half of the fitted maximal effect; % of control where 0% means no effect
* marks the source's active call; other numbers are inactive results; ? = inconclusive; / = no result shown; + = active, no number. Hits are enriched below; roughly 5.7% of the tested compounds scored in any of these assays. Unless noted, the call rests on the fitted dose curve; in most records, active means well fitted curve in the direction sought with a large enough effect; inconclusive means small, poorly fitted or top-dose-only effect, or another doubt; inactive means no such curve, though single readings can be large; an effect the other way counts as inactive or inconclusive.

SMILES	ClpP mod	GLP1R cytotox	DRD3 antagonist	GLP-1R inv ag	DRD3 agonist	GLP-1R agonist
CCC[C@@H]1C[C@@H](C(=O)N[C@@H]([C@H]2O[C@H](SC)[C@H](O)[C@@H](O)[C@H]2O)[C@H](C)Cl)N(C)C1	/	/	/	/	-12.9	/
OC1CCN(c2c3c(nc4cc(-c5ccc(Cl)cc5)nn24)CCC3)CC1	14.1µM*	-8.7%	-29.3	12.5%	9.1	16.9%
CC1CCN(C(=O)CSc2nc(-c3ccccc3)no2)CC1	-2.1%	2.7%	/	-16.6%	-1.5	/
CCCCCCCCN1C(=O)[C@H](CC(=O)NCc2cccc(C(F)(F)F)c2)C[C@@]2(C(=O)OC)CCCCC=C12	-1.6%	?	5.3	10µM*	0.6	2.8%
COc1ccccc1NC(=O)C1CCCN(c2ncnc3onc(-c4ccc(F)cc4)c23)C1 (stereo unspecified)	0.7%	-1.0%	/	3.2%	4.5	/
N#Cc1ccc(NC(=O)Nc2ccc(Cl)cc2)cc1	0.4%	-26.2%	9.6	6.31µM*	3.5	-22.0%
C=CCN1CCN(C(CC(C)C)c2nnnn2CCOC)CC1 (stereo unspecified)	-5.2%	10.2%	24.0	0.9%	-11.5	-13.7%
CCOC(=O)c1cn(CC(=O)Nc2ccccc2C(=O)OCC)nn1	?	4.9%	-71.6*	1.8%	-5.7	1.8%
CC1(C(=O)NS(=O)(=O)c2cccc(Cl)c2)CCN1C(=O)CC1CC1 (stereo unspecified)	-1.7%	-2.6%	0.0	22.1%	52.3*	-4.7%
CCCCCCCCCC[n+]1ccc(/C=C/c2c[nH]c3ccccc23)c2ccccc21	4.6%	/	/	/	/	/
COc1ccc(-n2c3c(cc(-c4nc(-c5ccc(C)cc5)cs4)c2=O)C(=O)CC(C)(C)C3)cc1	?	-2.0%	/	-6.6%	-12.8	/
Cc1cc(NCCO)c2ccccc2n1	2.6%	10.4%	-12.7	5.2%	-2.3	-10.2%
COc1cccc(OCCn2c(-c3ccc(Cl)cc3)nc3ccccc3c2=O)c1	-17.3%	-0.6%	/	-4.7%	-15.5	/
CC(C)(C)NC[C@H](O)COc1ccccc1C1CCCC1	/	/	/	/	-24.6	/
Cc1ccc(SC[C@H](Cc2ccccc2)N2CCN(CCc3ccccc3)CCC2=O)cc1	-12.9%	9.8%	-58.5*	12.8%	-59.8	10.6%
CC12C=CC(=O)C=C1CCC1C2C(O)CC2(C)C1CCC2(O)C(=O)COC(=O)CCC(=O)O (stereo unspecified)	/	/	/	/	/	-1.6%
CCc1ccc(NC(=O)C(C)Oc2nnc(-c3cccs3)c(-c3cccs3)n2)cc1 (stereo unspecified)	-1.2%	-17.6%	-5.8	10µM*	-9.8	-0.5%
O=C(CSc1nc(C2CC2)nc2sc3c(c12)CCCC3)NCc1ccco1	-2.9%	3.9%	-112.5*	15.7%	-3.9	3.4%
COc1cc(C=O)ccc1OCc1cccc(Br)c1	25.1µM*	4.7%	-6.8	0.4%	2.0	4.2%
COc1ccc2c(c1)c1ncn(CCCN3CCOCC3)c(=O)c1n2C	10.9%	8.5%	-8.3	0.0%	-18.5	?
Cc1ccc(-c2cnc(N)n2C)cc1C	-5.5%	?	-101.2*	3.9%	4.3	-3.0%
N#Cc1ccccc1COC(=O)CCN=C1NS(=O)(=O)c2ccccc21	/	-2.9%	8.8	17.3%	-1.6	5.9%
CC(O)Cn1ccccc1=N (stereo unspecified)	15.8µM*	-2.5%	-22.5	8.1%	-6.8	19.3%
O=C(O)C1Nc2ccccc2C2C=CCC12 (stereo unspecified)	-9.0%	/	/	/	/	/
COc1cc(CN2CCN(c3ccccc3F)CC2)cc(OC)c1O	-3.8%	2.7%	?	23.9%	43.4*	12.5%
SMILES	ClpP mod	GLP1R cytotox	DRD3 antagonist	GLP-1R inv ag	DRD3 agonist	GLP-1R agonist
Cc1ccc(S(=O)(=O)N2CCC(=O)N([C@H](COCc3ccc(Cl)cc3Cl)Cc3ccccc3)CC2)cc1	-2.3%	0.3%	?	?	-5.4	14.9%
Cc1nnc(SCC(=O)Nc2nc(-c3ccccc3)cs2)n1N	0.4%	1.6%	14.2	0.0%	5.0	-8.9%
Cc1ccc(C=C2C=C(c3ccccc3)OC2=O)cc1	-3.5%	-5.0%	-0.3	-11.2%	6.2	2.4%
CCC(c1nnnn1Cc1ccc(F)cc1)N(CCCO)Cc1cc2cc3c(cc2[nH]c1=O)OCO3 (stereo unspecified)	31.6µM*	6.3%	-1.5	-6.3%	-3.2	16.6%
COc1ccc(NC(=O)CSc2nnc(Cc3cccn3C)n2-c2ccc(C)cc2)cc1OC	-0.8%	-10.6%	106.4	0.0%	30.5*	8.2%
CCC1Nc2ncnc(N3CCN(c4ccccc4)CC3)c2N(Cc2ccc(Br)cc2)C1=O (stereo unspecified)	-1.5%	5.5%	+	?	-88.1	-0.2%
COc1ccc(NC(=O)c2sc3nc4c(cc3c2N)CN(Cc2ccccc2)CC4)c(OC)c1	-6.3%	7.2%	/	?	4.3	/
Cc1ccccc1/C=C1\OC(=O)c2ccccc21	28.2µM*	-7.9%	16.2	-4.6%	-11.0	13.6%
Cc1cc2c(cc1[N+](=O)[O-])NC(CNC(C)C)CC2 (stereo unspecified)	/	-21.8%	-83.5*	-27.1%	-6.7	3.1%
CN1CCc2cc(Cl)c(O)cc2[C@@H](c2ccccc2)C1	-1.8%	-16.1%	-83.4*	/	-75.5	/
CCCN1CCC(NC(=O)Nc2ccccc2C(=O)OC)CC1	28.2µM*	5.7%	10.6	1.6%	-6.2	6.7%
COc1ccccc1N1C(=O)c2ccccc2NC1C(OC)OC (stereo unspecified)	22.4µM*	0.2%	11.8	44.5%	16.5	1.2%
CCC1=NN(C(=O)c2ccc(Cl)cc2)C(O)(c2ccc(C)cc2)C1 (stereo unspecified)	/	?	7.6	2.82µM*	4.4	8.1%
O=C(Nc1cc(Cl)cc(Cl)c1)C(NCC1CCCO1)c1ccccc1 (stereo unspecified)	-0.8%	-20.8%	40.2	5.01µM*	5.2	-4.2%
CCOc1ccc(OCC(=O)Nc2ccccc2N2CCCC2)cc1	-1.6%	6.3%	2.1	10µM*	2.7	4.2%
Cc1ccc(-n2c3nc(=O)[nH]c(=O)c-3cc3cc([N+](=O)[O-])ccc32)cc1C	/	?	?	10µM*	-2.5	7.9%
N#C/C(=C\c1cccn1S(=O)(=O)c1cccc(C#N)c1)S(=O)(=O)c1ccc(F)cc1	-1.3%	-5.8%	-17.0	13.6%	-2.7	1.9%

Screening data from PubChem.
